Out of some 380,000 compounds screened, about 4,000 (1.1%) were called active. Another 3% or so got no clear call; they are omitted. Calls follow the shape of the dose curve; as a rule, active = well fitted activation curve with a large enough effect; inconclusive = small, poorly fitted or top-dose-only effect; inactive = no such curve, though single readings can be large or run the other way. Many of the other results were omitted from the sample, so actives are more common in it than they were.
assay: qHTS Assay to Identify Small Molecule Activators of BRCA1 Expression; conditions: MCF7-BRCA1-FFLuc reporter, luminescence, 48 h; series mostly up to 46.1 µM; activation: at the top concentration; also: nearly all actives have a fitted effect of over 80% in size
Procedure, shortened: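 First, MCF7-BRCA1-FFLuc cells (2000/well) attach for 2 h; next, compounds are pin-added and incubated 48 h at 37 °C; finally, luciferase reagent is added and luminescence read after 15 min.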
Potency is read from the fitted curve at half-maximal effect.

Compound	activation	Potency
Cc1cccc(NC(=O)CSc2nc3c(oc4ccccc43)c(=O)n2-c2ccc(F)cc2)c1	-1.49% (inactive)	–
COc1cc2nc(SCC(=O)Nc3ccccc3F)n3nc(-c4ccccc4)nc3c2cc1OC	–	inactive
CN(Cc1ccccc1)c1ccc(/C=C/c2ccnc3ccccc23)cc1	-21.5% (inactive)	–
COc1ccccc1C(=O)NC(=S)NC12CC3CC(CC(C3)C1)C2	-12.5% (inactive)	–
Cc1cc2nc(SCCN3CCOCC3)[nH]c2cc1C	–	4.47 µM (active)
Cc1ccccc1NC(=O)Cn1c(=O)n(CC2CCC(C(=O)NCCc3ccccc3)CC2)c(=O)c2ccccc21 (stereo not given)	0.607% (inactive)	–
O=C(Nc1ccccc1C(=O)N1CCCCC1)c1ccco1	6.82% (inactive)	–
CCOC(=O)Cn1c(=O)n(-c2ccccc2OC)c2nc(-c3cccc(F)c3)nc(C(N)=O)c21	-41.4% (inactive)	–
Cn1c(SCc2c(F)cccc2Cl)nnc1-c1cnccn1	–	2.51 µM (active)
O=C(c1cccs1)N1CCCC(c2nc(-c3ccc(F)cc3)no2)C1 (stereo not given)	78.6% (inactive)	–
COc1cc(OC)cc(-c2nc3nc(C)c(CCC(=O)Nc4ccc(C)cc4)c(C)n3n2)c1	-2.52% (inactive)	–
Nc1nc(COC(=O)CCC(=O)c2ccc(Cl)cc2)nc(Nc2ccccc2)n1	0.774% (inactive)	–
CC1(C)CC(=O)C=C(c2ccc(COC(=O)c3cc(F)cc(F)c3)cc2)C1=O	-11.8% (inactive)	–
O=C(NCCC1=CCCCC1)c1ccc2c(c1)N(Cc1ccccc1F)C(=O)c1ccccc1S2(=O)=O	-29.5% (inactive)	–
Cn1c(=O)c2sccc2n2c(CCC(=O)NCc3ccccc3Cl)nnc12	0.707% (inactive)	–
CC(Nc1ccc(-c2nc(-c3ccco3)no2)cc1[N+](=O)[O-])c1ccccc1 (stereo not given)	0% (inactive)	–
COc1ccc(Cn2c(=O)n(-c3ccccc3C)c(=O)c3c4c(sc32)CN(C(C)=O)CC4)cc1	-6.11% (inactive)	–
COC(=O)C1C(=O)c2c([nH]c(C(=O)OCCSC)c2C)CC1C (stereo not given)	–	28.2 µM (active)
Cn1c(=O)c2c(nc(NCCc3ccccc3)n2Cc2ccccc2Br)n(C)c1=O	11.3% (inactive)	–
CN(c1ccc(C(=O)N2CCc3ccccc3C2)cc1)S(C)(=O)=O	41.3% (inactive)	–
O=C(N/N=C/c1cccc([N+](=O)[O-])c1)C1CC(=O)N(c2ccc(Br)cc2)C1 (stereo not given)	-32.2% (inactive)	–
O=C(Nc1ccc2c(c1)OCCO2)C(C1CC1)N1CCC(Cc2ccccc2)CC1 (stereo not given)	-7.79% (inactive)	–

Compound	activation	Potency
CCOC(=O)c1c(NC(=O)C2CC=CCC2C(=O)O)sc(C)c1CC (stereo not given)	3.34% (inactive)	–
CCOc1ccccc1NC(=O)C1=C(C)Nc2ncnn2C1c1ccc(NC(C)=O)cc1 (stereo not given)	-11.2% (inactive)	–
CCOC(=O)CNc1nc(Cl)nc(Nc2ccc(OC)cc2OC)n1	-30.3% (inactive)	–
Cc1ccc(-c2nc3ccc(Cl)cn3c2Cc2ccccc2)cc1	–	10 µM (active)
CCCCNC(=O)CSc1nccn1Cc1ccccc1	-5.11% (inactive)	–
COc1ccc(N=Cc2c(O)[nH]c3ccccc23)cc1OC	–	3.16 µM (active)
CCOc1ncccc1C(=O)Nc1ccc2c(c1)OCCO2	-13.2% (inactive)	–
N#Cc1cccc(CSc2ncnc(N)n2)c1	-4.83% (inactive)	–
Cc1cc(OC(C)C(=O)Nc2sc3c(c2C(N)=O)CCCC3)ccc1Cl (stereo not given)	9.91% (inactive)	–
CC(C)(C)NC(=O)CSc1nc(-c2ccc(F)cc2)cc(C(F)(F)F)n1	-3.74% (inactive)	–
Cc1ccc(-c2cc(-c3coc4ccccc4c3=O)c3c(n2)-c2cc(Cl)ccc2OC3)cc1	5.07% (inactive)	–
O=C(CC1Oc2ccccc2NC1=O)NCc1ccc(F)cc1 (stereo not given)	12.5% (inactive)	–
Cc1cccc(NC(=O)CSCC(=O)Nc2nnc(C3CC3)s2)c1	-38.4% (inactive)	–
Cc1ccc(C)c(NC(=S)NNC(=S)Nc2ccc(C(C)C)cc2)c1	-7.76% (inactive)	–
CCOc1ccc(N2CC(C(=O)NCc3ccccn3)CC2=O)cc1 (stereo not given)	-0.452% (inactive)	–
CCOc1ccc(C(O)Cn2c(=N)n(CCN3CCCCC3)c3ccccc32)cc1 (stereo not given)	-32.1% (inactive)	–
CCC(=O)Nc1ccc(C(=O)Nc2cccc(OC)c2)cc1	–	12.6 µM (active)
CC(C)c1ccc2oc(-c3cc(NC(=O)c4cccs4)ccc3Cl)nc2c1	-45.6% (inactive)	–
CCc1ccc(OCCCn2c(CCCNC(=O)C3CCCCC3)nc3ccccc32)cc1	9.55% (inactive)	–
COc1ccc(NC(=O)CSc2nnc(-c3nnn(-c4ccc(F)cc4)c3C)o2)cc1	4.5% (inactive)	–
O=C(CSCc1cccs1)N1CCCC1	–	12.6 µM (active)
CCOc1ccc(N(C)S(=O)(=O)c2cc(-c3cnc(C)o3)ccc2OC)cc1	-1.24% (inactive)	–

Compound	activation	Potency
Cc1nc(COc2cccc(Cl)c2)sc1C(=O)/C=C/N(C)C	86% (inactive)	–
COc1ccc(C2=NN(C(=O)CSc3nc(=O)n4ccc(C)cc4n3)C(c3ccc(C)cc3)C2)cc1 (stereo not given)	-15.3% (inactive)	–
O=C(NCc1cccnc1)c1nc(-c2cccs2)no1	-4.18% (inactive)	–
CCc1cccc(NC(=O)CSc2nccn2C)c1	–	12.6 µM (active)
CC(=O)N1CCc2cc(Br)cc(S(=O)(=O)CCC(=O)NCCc3ccc(Cl)cc3)c21	-2.1% (inactive)	–
Cc1ccc2c(c1)c1c(c(=O)n(-c3ccccc3)c(=O)n1CC(=O)c1ccc(Cl)cc1)n2C	3.56% (inactive)	–
Cc1ccc(Cl)cc1N1CCN(C(=O)CN2C(=O)COc3ccc(S(=O)(=O)N4CCOCC4)cc32)CC1	-21.5% (inactive)	–
O=C(CSc1nnc(-c2c[nH]c3ccccc23)o1)c1ccccc1	–	12.6 µM (active)
COC(=O)c1sccc1N/N=C(\C)c1ccc(F)c(Cl)c1	-102% (inactive)	–
Cc1nn(C)cc1C(=O)NNC(=S)Nc1ccc(Cl)cc1	0.773% (inactive)	–
CC(=O)C1=C(C)NC(=O)NC1c1ccc2c(c1)OCO2 (stereo not given)	-1.73% (inactive)	–
COc1ccc(NC(=O)Nc2cccc(-c3noc(C)n3)c2)cc1	0% (inactive)	–
CC(=O)c1ccc(NC(=O)CCc2nc(-c3ccc(C)cc3)no2)cc1	0% (inactive)	–
CC1CCN(c2ccc(C(=O)Nc3nnc(C4CC4)s3)cc2[N+](=O)[O-])CC1	13.3% (inactive)	–
CC(C)(C)NC(=O)Cn1nnc(-c2ccccc2Cl)n1	–	12.6 µM (active)
CO[C@H]1O[C@@H]2O[C@@]3(C)CC[C@@H]4[C@@H](C)CC[C@@H]([C@H]1C)[C@@]24OO3	-9.91% (inactive)	–
O=C(CS(=O)(=O)c1cccc2nsnc12)N1CCN(c2cccc(Cl)c2)CC1	-5.64% (inactive)	–
CCC1=Nc2cc(C(=O)NCC(C)c3ccccc3)ccc2Sc2ccc(C)cc21 (stereo not given)	-70.2% (inactive)	–
COc1ccccc1OCCNC(=O)CCNC(=O)c1ccccc1Cl	-0.0194% (inactive)	–
Fc1cc(F)c2nc(N3CCOCC3)sc2c1	–	12.6 µM (active)
COc1cccc(OCc2cc(C(=O)N3CCN(C(=O)c4ccco4)CC3)no2)c1	–	11.2 µM (active)

From PubChem BioAssay AID624202 (National Center for Advancing Translational Sciences (NCATS), 2012)
